Test [1] can be described thus: qHTS assay to identify small molecule antagonists of the estrogen related receptor (ERR) signaling pathway from Tox21 library - cell viability counter screen (AID 1224834). Further: nearly all actives have a fitted effect of over 30% in size. Put shortly: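 ERR reporter cells, 2,000 per well, rested 6 h, then exposed to compound in DMSO for 17.5 hours at 37 C. Viability read as fluorescence after 30 min with CellTiter-Fluor.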
A general note: In qHTS, concentration-response curves come from the screen itself.

Test [2] has as its target Luciferin 4-monooxygenase (Photinus pyralis) (UniProt P08659). As to the kind of experiment: qHTS assay to identify small molecule inhibitors of firefly luciferase (AID 1224835). Further: nearly all actives have a fitted effect of over 25% in size. Further: potency means the concentration at half of the fitted maximal effect. Put shortly:
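Inhibition of purified Photinus luciferase is measured by luminescence. Substrate levels (D-luciferin, ATP) sit at their KM values. Each compound is tested in a concentration series.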

A short description of test [3]: qHTS assay to identify small molecule agonists of the constitutive androstane receptor (CAR) signaling pathway - cell viability counter screen (AID 1224836). Further: nearly all actives have a fitted effect of over 45% in size. An outline of the steps:
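Double-stable HepG2 hepatoma cells (hCAR plus CYP2B6-2.2kb) are treated for 23 h at 37 C with test compounds in 15-point concentration series. PK11195 at 0.75 uM final is co-added. Cell viability is quantified by CellTiter-Fluor.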

The nature of test [4]: qHTS assay to identify small molecule antagonists of the constitutive androstane receptor (CAR) signaling pathway - cell viability counter screen (AID 1224837). Further: nearly all actives have a fitted effect of over 45% in size. An outline of the steps:
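HepG2 cells stably carrying hCAR and CYP2B6-2.2kb reporter, stimulated with 50 nM CITCO and compounds at 15 concentrations for 23 h at 37 C. Viability measured by CellTiter-Fluor fluorescence.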

Test [5] has as its target Nuclear receptor subfamily 1 group I member 3 (Homo sapiens) (UniProt Q14994). The test is described as follows: qHTS assay to identify small molecule agonists of the constitutive androstane receptor (CAR) signaling pathway (AID 1224839). Further: nearly all actives have a fitted effect of over 15% in size. Further: potency means the concentration at half of the fitted maximal effect. Put shortly:
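Readout: firefly luciferase luminescence via ONE-Glo. System: HepG2 double-stable for hCAR and CYP2B6-2.2kb. Conditions: 15-point compound titration, PK11195 at 0.75 uM final, 24 h incubation.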

Test [6] in a line: qHTS assay to identify small molecule antagonists of the estrogen related receptor signaling pathway with the pleiotropic PPARgamma coactivator (PGC) from Tox21 10K library - cell viability counter screen (AID 1224840; active means well fitted cell-killing curve with a large enough effect in the repeat runs, not every such curve was filed as active; further: nearly all actives have a fitted effect of over 40% in size). Put shortly:
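PGC/ERR cells (2,000/well) plated 6 h, then compound-treated for 17.5 h at 37 C. Viability measured by CellTiter-Fluor fluorescence after 30 min at 37 C, multiplexed with the pathway assay.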

The target in test [7] is Thyrotropin receptor (Homo sapiens) (UniProt P16473). The test is described as follows: qHTS assay to identify small molecule agonists of the thyroid stimulating hormone receptor (TSHR) signaling pathway (AID 1224843; calls by dose curve; further: nearly all actives have a fitted effect of over 45% in size). An outline of the steps:
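HEK293 cells stably bearing the thyrotropin receptor were plated at 800 cells/well and challenged with compound (30 min, RT). Accumulated cAMP was quantified via cAMP-d2 competing for cryptate-tagged antibody.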

Test [8] in a line: qHTS assay to identify small molecule agonists of the hypoxia (HIF-1) signaling pathway - cell viability counter screen (AID 1224844; calls by dose curve; further: nearly all actives have a fitted effect of over 50% in size). Put shortly:
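HRE-bla ME-180 cells, 2,000/well in 0.5% dialyzed FBS medium, treated 17 h at 37C with compounds. Viability read in the same wells as the bla reporter, by CellTiter-Glo luminescence after 30 min at room temperature.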

A short description of test [9]: qHTS assay to identify small molecule agonists of H2AX (AID 1224845; active means well fitted activation curve with a large enough effect in the signal ratio in the repeat runs, not every such curve was filed as active; the % refers to the signal ratio). An outline of the steps:
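Phospho-H2AX Ser139 measured by HTRF (ex 320 nm; em 665 and 620 nm) after 24 hr antibody incubation. Compounds, 15 concentrations, 0.76% DMSO, were applied to CHO-K1 cells for 3hr at 37C before lysis.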

Test [10] in a line: qHTS assay to identify small molecule agonists of the hypoxia (HIF-1) signaling pathway (AID 1224846; active means well fitted activation curve with a large enough effect in the signal ratio in the repeat runs, not every such curve was filed as active; the % refers to the signal ratio). An outline of the steps:
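HRE-bla ME-180 beta-lactamase reporter cells in medium with 0.5% dialyzed FBS, pre-incubated 5 h then exposed to compounds 17 h at 37C, 5% CO2; reporter induction read with CCF4-AM FRET substrate.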

The nature of test [11]: qHTS assay to identify small molecule agonists of H2AX - cell viability counter screen (AID 1224847; calls by dose curve;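 further: wild-type CHO-K1 cells; top concentration of the series differs between compounds; nearly all actives have a fitted effect of over 30% in size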). An outline of the steps: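 For this counter screen, overnight-attached CHO-K1 cells received test compounds (15 concentrations, 0.76% DMSO final); 3 hr later at 37C, CellTiter-Glo reagent was added and luminescence recorded after 30 min at room temperature.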
Test [12] in a line: qHTS RealTime-Glo MT Cell Viability Assay in HepG2 cells - 24 hour (AID 1224867). Further: nearly all actives have a fitted effect of over 50% in size. An outline of the steps: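 Compound treatment began 5 h after plating HepG2 cells (600/well) with NanoLuc luciferase and prosubstrate. Plates stayed at 37 C for 40 h; luminescence was captured at six time points, 0 h through 40 h.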
A short description of test [13]: qHTS RealTime-Glo MT Cell Viability Assay in HEK293 cells - 32 hour (AID 1224868). Further: top concentration of the series differs between compounds; nearly all actives have a fitted effect of over 50% in size. Put shortly: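 Quantitative high-throughput screen of the Tox21 10K library in HEK293: cells and RealTime-Glo reagents plated together, compound added at 5 h, luminescence monitored through 40 h at 37 C.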
The nature of test [14]: A CellTox Green Cytotoxicity Assay to monitor cytotoxicity in HEK293 cells - 0 hour (AID 1224869). Further: nearly all actives have a fitted effect of over 50% in size. Put shortly: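 HEK293 cells, 600/well, were preincubated 5 hours and then exposed to compounds at 37 C for up to 40 hours. A cell-impermeant cyanine dye staining dead-cell DNA was read by fluorescence at 0, 8, 16, 24, 32 and 40 h time points.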
Test [15] is described as follows: qHTS RealTime-Glo MT Cell Viability Assay in HepG2 cells - 40 hour (AID 1224870). Further: nearly all actives have a fitted effect of over 50% in size. An outline of the steps: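 Real-time viability: cells seeded at 600 per well together with NanoLuc and cell-permeant prosubstrate, compounds added after 5 h incubation. Luminescence tracked at 0, 8, 16, 24, 32 and 40 h of exposure.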
In test [16] the target is Nuclear receptor subfamily 1 group I member 3 (Homo sapiens) (UniProt Q14994). As to the kind of experiment: qHTS assay to identify small molecule antagonists of the constitutive androstane receptor (CAR) signaling pathway (AID 1224838). Further: nearly all actives have a fitted effect of over 40% in size. Put shortly:
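HepG2 cells stably carrying hCAR and a CYP2B6-2.2kb luciferase reporter, seeded 4 hrs before compound (15 concentrations). Stimulated with 50 nM CITCO for 24 hr at 37 C. ONE-Glo luminescence read after 30 min at room temperature.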

The nature of test [17]: qHTS assay to identify small molecule antagonists of the estrogen related receptor signaling pathway with the pleiotropic PPARgamma coactivator (PGC) from Tox21 10K library (AID 1224841; call rule not given here). Put shortly:
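PGC/ERR cell line, 2,000 cells/well, pre-incubated 6 hours at 37 C, then exposed to compounds for 18 hours at 37 C; luciferase read with One-Glo luminescence after 30 min at room temperature.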

Test [18] is described as follows: qHTS assay to identify small molecule antagonists of the estrogen related receptor (ERR) signaling pathway from Tox21 library (AID 1224848). Further: nearly all actives have a fitted effect of over 50% in size. Put shortly: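 Reading was by luminescence 30 min after ONE-Glo addition. Before that, ERR cells at 2,000 per well had rested 6 h at 37 C/5% CO2 and then received pin-tooled compounds in DMSO for 18 h at 37 C.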
A short description of test [19]: qHTS assay to identify small molecule agonists of the estrogen related receptor (ERR) signaling pathway from Tox21 library (AID 1224849; calls by dose curve; further: nearly all actives have a fitted effect of over 15% in size). The note with it: ERR reporter cell line, ONE-Glo luciferase, 18 h; at 92.4 µM (top of the series) unless noted. Put shortly: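 ERR reporter cells (NTP line) pre-incubated 6 hours at 37 C, then exposed to compounds for 18 hours at 37 C. ONE-Glo luciferase luminescence was read after 30 minutes at room temperature.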

A short description of test [20]: qHTS assay to identify small molecule agonists of the estrogen related receptor signaling pathway with the pleiotropic PPARgamma coactivator (PGC) from Tox21 10K library (AID 1224842). Further: nearly all actives have a fitted effect of over 15% in size. Put shortly:
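Luminescence from One-Glo (30 min, room temperature) measured after PGC/ERR cells had 18 h at 37 C with pinned compound (23 nL in DMSO). Cells had been seeded at 2,000 per well and pre-incubated 6 h.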

Values without a mark were called inactive. Inconclusive results are not listed. The source made the active and inactive calls. Unless noted, the call rests on the fitted dose curve; in most records, active means well fitted curve in the direction sought with a large enough effect in the repeat runs; inconclusive means weak or mixed curves; inactive means no such curve, though single readings can be large; an effect the other way counts as inactive or inconclusive.
On the % scale 0 is the no-effect control and ±100 the full control effect.

Thyrotropin receptor (Homo sapiens), sequence (P16473 whole entry, looked up): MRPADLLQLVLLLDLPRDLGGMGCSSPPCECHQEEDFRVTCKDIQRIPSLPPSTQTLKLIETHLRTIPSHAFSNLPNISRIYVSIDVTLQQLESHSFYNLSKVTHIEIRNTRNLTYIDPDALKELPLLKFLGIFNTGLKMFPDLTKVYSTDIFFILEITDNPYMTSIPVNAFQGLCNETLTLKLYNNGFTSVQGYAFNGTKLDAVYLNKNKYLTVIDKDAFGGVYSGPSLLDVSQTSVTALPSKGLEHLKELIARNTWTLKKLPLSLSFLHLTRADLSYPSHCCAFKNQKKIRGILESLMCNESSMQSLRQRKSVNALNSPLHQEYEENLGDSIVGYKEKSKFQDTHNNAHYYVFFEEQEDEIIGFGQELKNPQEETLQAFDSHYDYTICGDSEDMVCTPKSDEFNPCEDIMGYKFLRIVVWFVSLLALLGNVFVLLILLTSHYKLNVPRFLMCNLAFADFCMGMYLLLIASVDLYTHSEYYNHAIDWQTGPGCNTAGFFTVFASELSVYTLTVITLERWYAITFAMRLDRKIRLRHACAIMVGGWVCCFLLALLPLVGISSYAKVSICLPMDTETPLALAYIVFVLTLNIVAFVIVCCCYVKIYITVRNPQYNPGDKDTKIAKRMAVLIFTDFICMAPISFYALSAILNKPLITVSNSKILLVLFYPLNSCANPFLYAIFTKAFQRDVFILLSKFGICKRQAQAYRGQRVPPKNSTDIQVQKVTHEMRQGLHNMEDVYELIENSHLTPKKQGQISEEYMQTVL
Luciferin 4-monooxygenase (Photinus pyralis), sequence (P08659 whole entry, looked up): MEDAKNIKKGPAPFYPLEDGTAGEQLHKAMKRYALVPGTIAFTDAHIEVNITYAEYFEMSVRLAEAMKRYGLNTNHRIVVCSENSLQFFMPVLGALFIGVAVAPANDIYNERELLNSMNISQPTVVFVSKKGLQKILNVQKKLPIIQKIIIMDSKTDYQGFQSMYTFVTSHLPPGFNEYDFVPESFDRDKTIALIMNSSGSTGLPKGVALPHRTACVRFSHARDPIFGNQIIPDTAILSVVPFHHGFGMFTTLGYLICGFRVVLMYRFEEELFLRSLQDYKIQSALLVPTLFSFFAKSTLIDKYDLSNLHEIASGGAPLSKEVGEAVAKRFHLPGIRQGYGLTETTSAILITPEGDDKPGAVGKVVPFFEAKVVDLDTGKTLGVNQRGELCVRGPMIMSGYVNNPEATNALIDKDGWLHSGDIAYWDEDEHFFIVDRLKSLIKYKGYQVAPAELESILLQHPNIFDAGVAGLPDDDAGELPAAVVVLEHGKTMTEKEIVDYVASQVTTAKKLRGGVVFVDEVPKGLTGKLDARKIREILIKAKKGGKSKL
Nuclear receptor subfamily 1 group I member 3 (Homo sapiens), sequence (Q14994 whole entry, looked up): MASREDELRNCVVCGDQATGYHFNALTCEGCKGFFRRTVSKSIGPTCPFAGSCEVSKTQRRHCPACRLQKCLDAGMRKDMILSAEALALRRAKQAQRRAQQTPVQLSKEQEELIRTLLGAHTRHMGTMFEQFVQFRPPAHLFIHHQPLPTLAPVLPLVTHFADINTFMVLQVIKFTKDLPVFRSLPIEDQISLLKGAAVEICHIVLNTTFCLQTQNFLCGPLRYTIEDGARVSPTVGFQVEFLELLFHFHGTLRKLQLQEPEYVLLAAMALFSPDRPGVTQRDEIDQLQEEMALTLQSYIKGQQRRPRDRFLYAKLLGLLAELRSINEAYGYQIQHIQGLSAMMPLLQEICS

For the compound `CC(CCl)OC(C)CCl` (configuration not stated), the Potency entry in test [1], in test [2], in [3], in test [4], in test [5] and in [6] was “inactive” each time. The Potency entry in test [7], in test [8], in [9], in test [11], in test [13] and in [14] was “inactive” in each case. The Potency result in test [15] was “inactive”. The compound was called inactive in test [10] and in test [12].
In the case of `O=c1c2ccccc2oc2ccccc12`, the Potency entry in test [1], in test [3], in test [4], in [16], in test [6] and in test [8] was “inactive” in each case. Moreover, the Potency result in [9], in test [11], in [13], in test [14] and in test [15] was “inactive” throughout. Besides, the results for the Potency in test [2] and in test [5] were 20 µM (active) and 24.3 µM (active), respectively. Besides, the compound was called inactive in test [10].
Consider `CC1(COc2ccc(CC3SC(=O)NC3=O)cc2)CCCCC1` (configuration not stated), for which the Potency result in [1], in [3], in [4], in [16], in test [6] and in test [17] was “inactive” in each case. Further, the Potency result in [7], in [9], in test [11], in test [18], in test [13] and in test [14] was “inactive” throughout. In addition, the Potency in test [2] was 27.5 µM (active). The call in test [10] was inactive. The activity change, positive = activation in test [19] was 7.77% [at 42.5 µM].
Turning to `OCCOc1cccc(OCCO)c1`, the Potency result in [1], in [2], in test [3], in [4], in test [6] and in test [17] was “inactive” each time. In addition, the Potency result in test [20], in test [7], in test [8], in test [9], in test [11] and in test [18] was “inactive” in each case. For the same compound, the Potency entry in [13] and in test [14] was “inactive” each time. Also, the call in [10] and in test [12] was inactive. The activity change, positive = activation in [19] is 0.271%.
`O=C(O)c1cccc(C(=O)O)c1C(=O)O`: the Potency result in test [1], in [2], in [3], in test [4], in [16] and in test [5] was “inactive” throughout. The Potency result in test [6], in [7], in [9], in test [11], in [13] and in test [15] was “inactive” in each case. Moreover, the result in [10] and in test [12] was inactive.
As for `CC(C)(C)NCC(O)COc1ccc(NC(=O)NC2CCCCC2)cc1` (configuration not stated), the Potency entry in [1], in [2], in [3], in test [4], in test [16] and in test [6] was “inactive” in each case. Further, the Potency result in [7], in [8], in [9], in test [11] and in test [14] was “inactive” in each case. Also, the outcome in test [10] was inactive.
On to `C[Si](C)(C)O[Si](C)(C)O[Si](C)(C)C`, for which the Potency result in [1], in test [2], in [3], in test [4], in test [5] and in test [6] was “inactive” in each case. Besides, the Potency entry in test [7], in test [8], in test [9], in [11], in [13] and in test [14] was “inactive” in each case. Also, in [15], the Potency entry is “inactive”. Further, the compound was classed as inactive in test [10] and in test [12].
`CC(=O)Nc1ccn(C2COC(COC(=O)c3ccccc3)O2)c(=O)n1` (configuration not stated): the Potency entry in [1], in test [2], in test [3], in [4], in test [5] and in [6] was “inactive” each time. For the same compound, the Potency result in [17], in test [20], in test [7], in test [8], in test [9] and in test [18] was “inactive” each time. In addition, the Potency result in test [13], in [14] and in test [15] was “inactive” each time. In addition, the activity change, positive = activation in [19] is -13.3% [at 42.5 µM]. In addition, the compound was classed as inactive in test [12].
As to `CCCCOC(=O)C(C)Oc1ccc(Oc2ccc(C(F)(F)F)cn2)cc1` (configuration not stated), the Potency result in test [1], in test [2], in test [3], in test [4], in test [5] and in [6] was “inactive” in each case. Also, the Potency result in [8], in test [9], in test [11], in test [13] and in test [14] was “inactive” in each case. For the same compound, the compound was classed as inactive in test [10] and in test [12].

The values above are taken from PubChem BioAssay (Tox21).
